Laboratory results taken from PubChem BioAssay (Tox21).
Inconclusive results are not listed. Where a call stands in place of a potency, no number is given. Some structures have more than one record in an assay (separate samples or runs), and their calls can disagree. Calls of active or inactive are those of the source. Calls come from the whole dose curve.

Biological target: Progesterone receptor (Homo sapiens) (UniProt P06401)
Test: qHTS assay to identify small molecule agonists of the progesterone receptor (PR) signaling pathway (AID 1346784); note: nearly all actives have a fitted effect of over 30% in size
Details: PR-UAS-bla HEK293T, beta-lactamase FRET ratio, 16 h; series mostly up to 92.4 µM; activation: at the top concentration
Text: U.S. Tox21 Program National Center for Advancing Translational Sciences [NCATS] NIH Chemical Genomics Center [NCGC] U.S. Environmental Protection Agency [EPA] National Institutes of Environmental Health Sciences [NIEHS] National Toxicology Program [NTP] U.S. Food and Drug Administration [FDA] […] Endocrine disrupting chemicals (EDCs) and their interactions with steroid hormone receptors like PR causes disruption of normal endocrine function. To identify the compounds that activate PR signaling, a PR-UAS-bla GripTite cell line i.e. PR-UAS-bla HEK 293T (Invitrogen, Carlsbad, CA, USA) containing a beta-lactamase reporter gene under the control of an Upstream Activator Sequence (UAS) was used to screen Tox21 10K compound library.
Tox21 Assay Protocol Summary: PR-UAS-bla HEK 293T cells were dispensed at 3,000 cells/5 uL of assay medium containing 2% charcoal stripped FBS per well into black wall/clear-bottom 1536-well plates using a Multidrop Combi (ThermoFisher Scientific, Waltham, MA) dispenser. After the assay plates were incubated at a 37C and 5% CO2 for 6hr, 23 nL of compounds dissolved in DMSO, positive controls or DMSO only was transferred to the assay plate by a Pintool station (Kalypsys, San Diego, CA). The plates were incubated at 37C and 5% CO2 for 16hr. Then 1 uL of LiveBLAzer B/G FRET substrate was added using a BioRAPTR FRD (Flying Reagent Dispenser, Aurora Discovery, San Diego, CA). After the plates were incubated at room temperature for 2 hours, fluorescence intensity was measured by an Envision plate reader (PerkinElmer, Shelton, CT).
Potency is the fitted concentration of half-maximal effect.

Sequence of Progesterone receptor (Homo sapiens) (P06401 whole entry, looked up): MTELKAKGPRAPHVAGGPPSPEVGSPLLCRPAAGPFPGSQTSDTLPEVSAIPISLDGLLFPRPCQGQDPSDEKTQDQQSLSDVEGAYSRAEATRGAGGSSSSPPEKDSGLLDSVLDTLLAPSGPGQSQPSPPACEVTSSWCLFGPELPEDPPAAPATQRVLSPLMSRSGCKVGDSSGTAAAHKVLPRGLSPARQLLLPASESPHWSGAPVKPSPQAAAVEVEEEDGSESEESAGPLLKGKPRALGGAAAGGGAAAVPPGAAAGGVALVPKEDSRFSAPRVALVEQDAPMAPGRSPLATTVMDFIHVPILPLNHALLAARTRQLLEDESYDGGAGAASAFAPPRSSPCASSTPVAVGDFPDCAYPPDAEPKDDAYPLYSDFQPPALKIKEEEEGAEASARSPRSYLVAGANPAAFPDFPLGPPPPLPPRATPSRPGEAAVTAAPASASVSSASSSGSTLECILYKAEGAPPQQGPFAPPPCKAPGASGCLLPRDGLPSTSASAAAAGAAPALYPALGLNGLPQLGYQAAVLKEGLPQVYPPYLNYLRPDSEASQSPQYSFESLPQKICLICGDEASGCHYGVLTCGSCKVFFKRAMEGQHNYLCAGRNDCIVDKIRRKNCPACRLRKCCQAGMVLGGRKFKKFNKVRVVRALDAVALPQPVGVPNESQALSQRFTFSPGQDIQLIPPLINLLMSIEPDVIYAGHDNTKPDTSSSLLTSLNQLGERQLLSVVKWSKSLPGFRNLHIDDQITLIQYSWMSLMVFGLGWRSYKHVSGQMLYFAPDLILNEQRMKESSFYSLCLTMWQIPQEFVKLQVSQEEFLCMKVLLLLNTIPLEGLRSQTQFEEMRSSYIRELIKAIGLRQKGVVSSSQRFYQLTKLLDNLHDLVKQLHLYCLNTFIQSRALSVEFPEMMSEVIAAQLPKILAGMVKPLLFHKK

SMILES | Potency | activation
CCCCCCCCOC(=O)c1ccccc1C(=O)OCCCCCCCC | inactive | –
O=C(NC(=O)c1c(F)cccc1F)Nc1ccc(Cl)cc1 | inactive | –
O=S(=O)(Oc1ccc(Cl)cc1)c1ccc(Cl)cc1 | inactive | –
COC(=O)c1sccc1S(=O)(=O)NC(=O)Nc1nc(C)nc(OC)n1 | inactive | –
CNC(=O)N(C)c1nnc(C(C)(C)C)s1 | inactive | –
CNC(=O)Oc1cccc2c1OC(C)(C)O2 | inactive | –
Nc1ccc(-c2ccccc2)cc1 | – | 3.02% (inactive)
C1=Cc2cccc3cccc1c23 | 60.1 µM (active) and inactive | –
C=C(C)[C@H]1Cc2c(ccc3c2O[C@@H]2COc4cc(OC)c(OC)cc4[C@@H]2C3=O)O1 | inactive | –
CCCCCCCCC(=O)NCc1ccc(O)c(OC)c1 | inactive | –
O=c1oc2ccccc2c(O)c1C(CC(O)c1ccc(-c2ccc(Br)cc2)cc1)c1ccccc1 (stereo not given) | – | 2.94% [at 42.5 µM] (inactive)
C=CCN(CC=C)C(=O)C(Cl)Cl | inactive | –
Nc1ccncc1 | inactive | –
CCC(C)(C)c1ccc(O)cc1 | inactive | –
O=P(O)(O)CCCl | inactive | –
NC(=S)Nc1ccccc1 | inactive | –
COP(=O)(OC)OC | inactive | –
CCC(C)c1cc([N+](=O)[O-])cc([N+](=O)[O-])c1O (stereo not given) | – | -0.814% (inactive)
Cc1ccccc1[N+](=O)[O-] | inactive | –
CCN(CC)N=O | inactive | –

SMILES | Potency | activation
CCN(N=O)C(N)=O | – | -0.0957% [at 42.5 µM] (inactive)
N#Cc1cc(Br)c(O)c(Br)c1 | – | 6.48% (inactive)
CCC(CC)Nc1c([N+](=O)[O-])cc(C)c(C)c1[N+](=O)[O-] | inactive | –
CC(C)N(C(=O)SCC(Cl)=C(Cl)Cl)C(C)C | inactive | –
N#CC(Br)Br | inactive | –
CCN(CC)C(=O)SCc1ccc(Cl)cc1 | inactive | –
Cc1cc(Cl)ccc1OCCCC(=O)O | – | 0.0646% (inactive)
CC(C)(OOC(C)(C)c1ccccc1)c1ccccc1 | inactive | –
O=P(Oc1ccccc1)(Oc1ccccc1)Oc1ccccc1 | inactive | –
Oc1cc(Cl)ccc1Cl | inactive | –
NCc1cccnc1 | inactive | –
CCCCC(CC)COC(=O)c1ccc(C(=O)OCC(CC)CCCC)c(C(=O)OCC(CC)CCCC)c1 (stereo not given) | inactive | –
CC(C)=CC1C(C(=O)OCc2coc(Cc3ccccc3)c2)C1(C)C (stereo not given) | – | 0.417% (inactive)
CCC(C)c1ccc(O)cc1 (stereo not given) | inactive | –
CCC(C)(c1ccc(O)cc1)c1ccc(O)cc1 | inactive | –
CCCCOCCOP(=O)(OCCOCCCC)OCCOCCCC | inactive | –
CCOCN(C(=O)CCl)c1c(C)cccc1CC | – | 12.5% (inactive)
CC(C)Oc1cc(-n2nc(C(C)(C)C)oc2=O)c(Cl)cc1Cl | inactive | –
CC(C)NC(C)C | inactive | –
Nc1ccc(-c2ccc(N)c(N)c2)cc1N | – | 1.14% (inactive)
